Consider 5 molecules from PubChem BioAssay (EPA / NIEHS).

Assay [1] is described as follows: ATG_GLI_CIS: Attagene CIS-FACTORIAL HepG2 Assay for human Zinc Finger Protein GLI1 (AID 2282945). The settings on record: HepG2, Attagene cis-factorial reporter mRNA, GLI element; actives raise or lower the signal. In outline:
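Bidirectional curve fits relative to DMSO, using reporter mRNA levels from RT-PCR plus capillary electrophoresis. Cells were HepG2 transiently carrying cis-regulated reporter constructs, harvested 24 h after dosing.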

In assay [2] the target is Bile acid receptor (Homo sapiens) (UniProt Q96RI1). Kind of assay: ATG_IR1_CIS: Attagene CIS-FACTORIAL HepG2 Assay for human Nuclear Receptor Subfamily 1 Group H Member 4 (NR1H4), IR1 submotif (AID 2282946). The settings on record: IR1 reporter transcription, actives raise or lower the signal. The method, boiled down: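 Cells (human HepG2) carry transiently transfected cis-promoter reporter transcription units. Compounds are incubated 24 h, total RNA is reverse-transcribed and amplified, and labelled fragments are resolved by capillary electrophoresis. Curves use DMSO as baseline.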
Bile acid receptor (Homo sapiens), sequence (Q96RI1 whole entry, looked up, the tested form may be a part): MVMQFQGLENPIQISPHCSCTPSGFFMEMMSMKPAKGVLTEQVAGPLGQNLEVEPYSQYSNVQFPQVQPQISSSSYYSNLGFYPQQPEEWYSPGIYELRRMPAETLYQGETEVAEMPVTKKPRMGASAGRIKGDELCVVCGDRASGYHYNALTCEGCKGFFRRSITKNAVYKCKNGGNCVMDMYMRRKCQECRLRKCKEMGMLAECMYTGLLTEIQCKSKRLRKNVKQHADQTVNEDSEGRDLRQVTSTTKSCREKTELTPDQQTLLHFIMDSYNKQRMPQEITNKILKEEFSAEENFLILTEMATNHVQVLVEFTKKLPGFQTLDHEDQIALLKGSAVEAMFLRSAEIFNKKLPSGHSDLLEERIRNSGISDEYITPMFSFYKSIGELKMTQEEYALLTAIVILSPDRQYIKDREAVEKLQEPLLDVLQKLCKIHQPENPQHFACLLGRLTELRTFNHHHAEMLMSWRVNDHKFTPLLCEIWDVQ

A short description of assay [3]: ATG_ISRE_CIS: Attagene CIS-FACTORIAL HepG2 Assay for human Interferon Regulatory Factor 1 (IRF1) binding to an Interferon-Stimulated Response Element (ISRE) (AID 2282948). The settings on record: HepG2 ISRE cis-reporter (Attagene), mRNA transcription readout; actives raise or lower the signal. In outline: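 Quantitation relies on labelled RT-PCR fragments separated by capillary electrophoresis. Human HepG2 cells bearing cis-promoter reporter constructs were treated 24 h; DMSO served as baseline for bidirectional fitting.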

A short description of assay [4]: ATG_M_32_CIS: Attagene CIS-FACTORIAL HepG2 Assay for M32 Transcription Factor (Internal Marker) (AID 2282949).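 Also: background control marker of the multiplexed CIS panel rather than a real target.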 The settings on record: HepG2 Attagene cis-factorial M32 reporter, mRNA; actives raise or lower the signal. The method, boiled down: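 Fluorescent capillary electrophoresis peaks of HpaI-digested, FAM-labelled RT-PCR reporter products give the signal. Source: transiently transfected human liver HepG2 cells, 24 h after chemical dosing; bidirectional fitting against DMSO.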

Assay [5] deals with Hypoxia-inducible factor 1-alpha (Homo sapiens) (UniProt Q16665). Kind of assay: ATG_HIF1a_CIS: Attagene CIS-FACTORIAL HepG2 Assay for human Hypoxia Inducible Factor 1 (HIF1A) (AID 2282951). The settings on record: HepG2 Attagene cis-factorial HIF1a reporter transcription; actives raise or lower the signal. The method, boiled down: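 Endogenous-TF cis reporter readout, human HepG2 cells, 24 h incubation; mRNA detected via RT-PCR and capillary electrophoresis fluorescence; DMSO-normalised bidirectional fitting.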
Hypoxia-inducible factor 1-alpha (Homo sapiens), sequence (Q16665 whole entry, looked up): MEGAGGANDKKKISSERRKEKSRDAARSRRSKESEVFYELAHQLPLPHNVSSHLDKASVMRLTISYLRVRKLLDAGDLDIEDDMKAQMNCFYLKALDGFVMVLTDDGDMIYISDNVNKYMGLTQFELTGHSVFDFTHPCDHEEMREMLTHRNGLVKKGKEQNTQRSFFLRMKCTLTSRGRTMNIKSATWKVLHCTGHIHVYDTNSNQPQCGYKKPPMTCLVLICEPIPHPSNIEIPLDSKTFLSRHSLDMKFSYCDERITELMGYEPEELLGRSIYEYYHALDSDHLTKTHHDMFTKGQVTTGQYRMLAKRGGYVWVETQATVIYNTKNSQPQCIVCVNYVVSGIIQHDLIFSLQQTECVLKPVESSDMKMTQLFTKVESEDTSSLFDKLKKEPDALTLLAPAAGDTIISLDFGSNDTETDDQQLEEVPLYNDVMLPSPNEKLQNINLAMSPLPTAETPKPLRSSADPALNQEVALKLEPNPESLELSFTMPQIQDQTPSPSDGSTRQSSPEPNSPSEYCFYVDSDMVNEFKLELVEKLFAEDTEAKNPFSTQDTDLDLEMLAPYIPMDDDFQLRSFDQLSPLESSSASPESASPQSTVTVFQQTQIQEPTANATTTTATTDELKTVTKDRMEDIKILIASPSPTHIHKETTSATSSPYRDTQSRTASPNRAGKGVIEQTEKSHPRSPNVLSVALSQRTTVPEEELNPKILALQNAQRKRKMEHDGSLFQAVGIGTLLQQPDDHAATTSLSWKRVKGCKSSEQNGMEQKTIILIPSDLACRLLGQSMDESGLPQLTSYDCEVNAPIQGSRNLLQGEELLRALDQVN

The target of assay [6] is Heat shock factor protein 1 (Homo sapiens) (UniProt Q00613). Kind of assay: ATG_HSE_CIS: Attagene CIS-FACTORIAL HepG2 Assay for human Heat Shock Transcription Factor 1 (HSE) (AID 2282953). The settings on record: HepG2 HSE cis-reporter, Attagene RNA transcription; actives raise or lower the signal. The method, boiled down: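 Endogenous transcription factor activity in transiently transfected HepG2, read as reporter mRNA by RT-PCR with fluorescent capillary electrophoresis after 24 h. Gain or loss of signal fitted versus DMSO baseline.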
Heat shock factor protein 1 (Homo sapiens), sequence (Q00613 whole entry, looked up): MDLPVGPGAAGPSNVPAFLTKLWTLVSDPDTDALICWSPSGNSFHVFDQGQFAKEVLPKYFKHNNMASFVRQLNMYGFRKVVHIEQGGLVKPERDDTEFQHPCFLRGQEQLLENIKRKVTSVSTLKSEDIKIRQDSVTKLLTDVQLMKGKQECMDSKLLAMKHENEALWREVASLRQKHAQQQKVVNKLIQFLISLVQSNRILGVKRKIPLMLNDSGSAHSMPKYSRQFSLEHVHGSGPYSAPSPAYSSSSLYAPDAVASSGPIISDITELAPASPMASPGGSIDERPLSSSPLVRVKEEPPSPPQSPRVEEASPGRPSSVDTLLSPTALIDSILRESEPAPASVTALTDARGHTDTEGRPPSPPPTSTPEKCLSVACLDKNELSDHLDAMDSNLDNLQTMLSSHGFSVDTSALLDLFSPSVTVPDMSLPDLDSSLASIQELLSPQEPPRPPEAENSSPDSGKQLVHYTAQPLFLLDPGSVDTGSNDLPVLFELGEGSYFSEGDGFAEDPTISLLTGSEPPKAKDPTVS

Assay [7] is described as follows: ATG_MRE_CIS: Attagene CIS-FACTORIAL HepG2 Assay for human Metal Responsive Element (MRE) (AID 2282954). The settings on record: HepG2 MRE cis-reporter transcription, Attagene multiplex; actives raise or lower the signal. In outline: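 Transient MRTU transfection of HepG2 (FuGene 6); 24 h dosing; total RNA → oligo(dT) RT, PCR, 6-FAM primer extension, HpaI cut, CE. Bidirectional fit vs DMSO.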

The nature of assay [8]: ATG_PBREM_CIS: Attagene CIS-FACTORIAL HepG2 Assay for human Phenobarbital-responsive Enhancer Module (PBREM) (AID 2282955). The settings on record: HepG2 PBREM cis-reporter, Attagene multiplexed transcription; actives raise or lower the signal. The method, boiled down: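 Readout: reporter mRNA, fluorescent RT-PCR fragments separated by capillary electrophoresis. System: HepG2 transiently transfected with cis-regulated reporter units. Exposure: 24 h. Analysis: bidirectional, DMSO baseline.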

Assay [9] concerns the target Paired box protein Pax-6 (Homo sapiens) (UniProt P26367). In words: ATG_Pax6_CIS: Attagene CIS-FACTORIAL HepG2 Assay for human Paired Box 6 (PAX6) (AID 2282956). The settings on record: HepG2 CIS-FACTORIAL PAX6 reporter transcription, RNA readout; actives raise or lower the signal. In outline:
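After twenty-four hours of chemical exposure, transfected HepG2 cells are harvested for RNA. Cis-promoter reporter transcripts are amplified, fluorescently labelled and sized by capillary electrophoresis, with gain and loss of signal scored against DMSO.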

The nature of assay [10]: ATG_PXRE_CIS: Attagene CIS-FACTORIAL HepG2 Assay for human Pregnane X Receptor Element (PXRE) (AID 2282957). The settings on record: HepG2 Attagene CIS-FACTORIAL PXRE reporter, mRNA; actives raise or lower the signal. In outline:
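Transiently transfected HepG2 cells were dosed and incubated for 24 h. RNA was then isolated, DNase-treated, reverse-transcribed and reporter sequences amplified. Labeled, HpaI-digested fragments were quantified by capillary electrophoresis against DMSO.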

A short description of assay [11]: ATG_PPRE_CIS: Attagene CIS-FACTORIAL HepG2 Assay for human Peroxisome Proliferator-activated Response Element (PPRE) (AID 2282958). The settings on record: HepG2 PPRE cis-element reporter, Attagene transcription factor profiling; actives raise or lower the signal. The method, boiled down: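 After human HepG2 hepatoma cells were transiently transfected with cis-promoter reporter constructs, they were exposed to test chemicals for 24 hours. Reporter RNA was then reverse-transcribed, PCR-amplified, FAM-labeled, HpaI-digested and quantified by capillary electrophoresis.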

Assay [12] concerns the target Transcription factor Sp1 (Homo sapiens) (UniProt P08047). In words: ATG_Sp1_CIS: Attagene CIS-FACTORIAL HepG2 Assay for human Specificity Protein 1 (Sp1) (AID 2282961). The settings on record: HepG2 Sp1 cis-reporter transcription, actives raise or lower the signal. In outline:
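After transient transfection of HepG2 cells with cis-promoter reporter units and 24 h chemical treatment, reporter transcripts were quantified by RT-PCR and capillary electrophoresis fluorescence. Gain- and loss-of-signal fitted against DMSO.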

The target in assay [13] is Signal transducer and activator of transcription 3 (Homo sapiens) (UniProt P40763). In words: ATG_STAT3_CIS: Attagene CIS-FACTORIAL HepG2 Assay for human Signal Transducer and Activator of Transcription 3 (STAT3) (AID 2282963). The settings on record: HepG2, Attagene cis-factorial STAT3 reporter transcription; actives raise or lower the signal. In outline:
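Endogenous STAT3-responsive cis-element activity was read in transiently transfected HepG2 cells after 24 h treatment. Reporter transcripts were quantified via RT-PCR and capillary electrophoresis, with DMSO as negative control and bidirectional curve fitting.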

Assay [14] in a line: ATG_TA_CIS: Attagene CIS-FACTORIAL HepG2 Assay for human TA Basal Promoter (AID 2282964). The settings on record: HepG2 Attagene CIS-factorial TA basal promoter reporter; actives raise or lower the signal. The method, boiled down:
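Background-control readout: TA basal promoter reporter mRNA, fitted in both directions relative to DMSO. Measured by RT-PCR and capillary electrophoresis 24 hours after treating HepG2 human liver cells transiently carrying multiplexed cis-regulated reporter constructs.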

The nature of assay [15]: ATG_Sox_CIS: Attagene CIS-FACTORIAL HepG2 Assay for human SRY-box transcription factor (SOX) (AID 2282960). The settings on record: HepG2 Attagene cis-factorial SOX reporter, mRNA; actives raise or lower the signal. In outline:
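Using transiently transfected HepG2 cells, reporter transcription driven by cis elements was assessed 24 h after dosing. Signal was fluorescence of capillary-separated RT-PCR products, with DMSO defining baseline activity.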

Assay [16] can be described thus: ATG_SREBP_CIS: Attagene CIS-FACTORIAL HepG2 Assay for human Sterol Regulatory Element Binding (SREBP) (AID 2282962). The settings on record: HepG2 Attagene cis-factorial SREBP reporter, mRNA; actives raise or lower the signal. In outline: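 Twenty-four hours after chemical dosing of transfected HepG2 cultures, reporter RNA was converted to cDNA, amplified, end-labelled with 6-FAM and resolved by capillary electrophoresis. Responses were fitted relative to DMSO.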

The target in assay [17] is Hepatocyte nuclear factor 6 (Homo sapiens) (UniProt Q9UBC0). In words: ATG_HNF6_CIS: Attagene CIS-FACTORIAL HepG2 Assay for human Hepatocyte Nuclear Factor 6 (HNF6) (AID 2282952). The settings on record: HepG2 Attagene cis-factorial HNF6 reporter transcription; actives raise or lower the signal. The method, boiled down: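 Reporter mRNA induction or loss in HepG2 after 24 h exposure; transient cis-MRTU transfection; fragments quantified by capillary electrophoresis; bidirectional analysis, DMSO as negative control.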
Hepatocyte nuclear factor 6 (Homo sapiens), sequence (Q9UBC0 whole entry, looked up, the tested form may be a part): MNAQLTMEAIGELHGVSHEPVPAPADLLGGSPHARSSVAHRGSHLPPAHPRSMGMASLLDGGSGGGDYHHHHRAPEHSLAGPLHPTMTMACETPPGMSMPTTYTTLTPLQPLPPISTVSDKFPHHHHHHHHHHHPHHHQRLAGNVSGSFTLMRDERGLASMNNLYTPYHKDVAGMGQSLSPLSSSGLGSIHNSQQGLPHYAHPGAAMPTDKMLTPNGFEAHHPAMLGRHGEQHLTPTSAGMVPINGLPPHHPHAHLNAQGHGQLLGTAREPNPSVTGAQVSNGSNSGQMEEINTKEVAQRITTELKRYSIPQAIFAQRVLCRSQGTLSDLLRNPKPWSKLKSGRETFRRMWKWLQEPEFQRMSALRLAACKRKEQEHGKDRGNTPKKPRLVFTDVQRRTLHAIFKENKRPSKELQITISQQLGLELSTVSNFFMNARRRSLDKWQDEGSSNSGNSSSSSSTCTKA

The nature of assay [18]: ATG_RORE_CIS: Attagene CIS-FACTORIAL HepG2 Assay for human RAR-related Orphan Receptor Element (RORE) (AID 2282959). The settings on record: HepG2 Attagene cis-factorial RORE reporter, mRNA; actives raise or lower the signal. In outline: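 Measured here: transcript induction of a cis-regulated reporter in HepG2 cells transiently transfected via FuGene 6. After 24 h, RNA was processed by RT-PCR and fluorescent capillary electrophoresis; DMSO defined baseline activity.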

Assay [19] is described as follows: ATG_GRE_CIS: Attagene CIS-FACTORIAL HepG2 Assay for human Glucocorticoid Response Elements (GRE) (AID 2282947). The settings on record: HepG2 GRE cis-reporter, Attagene multiplex mRNA; actives raise or lower the signal. The method, boiled down: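 Transient MRTU transfection of human HepG2 liver cells; cis-regulated reporters report endogenous factors. 24 h dosing → RNA isolation → RT-PCR → 6-FAM primer extension → HpaI cut → CE fragment analysis. Bidirectional fit, DMSO negative control.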

Where a structure was tested more than once in an assay, its records may differ in their call. The source made the active and inactive calls. The calls were made as follows: active = hit-call score of the fitted dose curve at least 0.9, where 1 is the maximum; inactive = score below 0.9.

Transcription factor Sp1 (Homo sapiens), sequence (P08047 whole entry, looked up): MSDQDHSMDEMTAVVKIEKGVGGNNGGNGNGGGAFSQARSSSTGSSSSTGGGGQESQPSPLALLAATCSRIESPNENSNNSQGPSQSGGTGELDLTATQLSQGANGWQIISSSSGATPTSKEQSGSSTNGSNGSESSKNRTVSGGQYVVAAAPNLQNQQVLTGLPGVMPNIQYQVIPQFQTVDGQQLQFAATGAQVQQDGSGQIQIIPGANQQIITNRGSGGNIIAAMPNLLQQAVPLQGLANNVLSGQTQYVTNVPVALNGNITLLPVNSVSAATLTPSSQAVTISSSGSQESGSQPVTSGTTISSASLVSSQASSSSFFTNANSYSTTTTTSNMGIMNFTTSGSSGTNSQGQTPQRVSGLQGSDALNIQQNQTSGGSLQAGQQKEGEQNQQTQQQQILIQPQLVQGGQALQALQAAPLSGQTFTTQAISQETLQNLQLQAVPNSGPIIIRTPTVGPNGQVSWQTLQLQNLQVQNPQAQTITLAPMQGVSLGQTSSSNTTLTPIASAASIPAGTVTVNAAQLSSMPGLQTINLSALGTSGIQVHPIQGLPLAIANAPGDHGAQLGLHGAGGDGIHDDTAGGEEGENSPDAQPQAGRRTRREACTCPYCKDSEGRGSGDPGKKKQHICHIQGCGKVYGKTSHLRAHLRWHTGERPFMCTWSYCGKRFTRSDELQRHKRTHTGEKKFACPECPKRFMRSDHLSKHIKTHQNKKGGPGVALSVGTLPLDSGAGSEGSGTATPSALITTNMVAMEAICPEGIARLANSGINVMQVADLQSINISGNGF
Paired box protein Pax-6 (Homo sapiens), sequence (P26367 whole entry, looked up): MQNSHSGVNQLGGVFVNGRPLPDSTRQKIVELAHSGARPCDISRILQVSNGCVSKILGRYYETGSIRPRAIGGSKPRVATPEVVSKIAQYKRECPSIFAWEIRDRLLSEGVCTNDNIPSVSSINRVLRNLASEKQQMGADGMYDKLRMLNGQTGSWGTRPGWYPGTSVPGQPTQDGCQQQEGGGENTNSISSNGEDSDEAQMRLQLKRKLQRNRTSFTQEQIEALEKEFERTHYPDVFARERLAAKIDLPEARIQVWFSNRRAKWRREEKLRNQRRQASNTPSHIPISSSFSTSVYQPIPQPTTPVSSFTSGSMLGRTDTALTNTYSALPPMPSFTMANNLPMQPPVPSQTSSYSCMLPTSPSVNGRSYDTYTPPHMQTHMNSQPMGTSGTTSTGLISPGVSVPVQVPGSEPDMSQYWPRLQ
Signal transducer and activator of transcription 3 (Homo sapiens), sequence (P40763 whole entry, looked up): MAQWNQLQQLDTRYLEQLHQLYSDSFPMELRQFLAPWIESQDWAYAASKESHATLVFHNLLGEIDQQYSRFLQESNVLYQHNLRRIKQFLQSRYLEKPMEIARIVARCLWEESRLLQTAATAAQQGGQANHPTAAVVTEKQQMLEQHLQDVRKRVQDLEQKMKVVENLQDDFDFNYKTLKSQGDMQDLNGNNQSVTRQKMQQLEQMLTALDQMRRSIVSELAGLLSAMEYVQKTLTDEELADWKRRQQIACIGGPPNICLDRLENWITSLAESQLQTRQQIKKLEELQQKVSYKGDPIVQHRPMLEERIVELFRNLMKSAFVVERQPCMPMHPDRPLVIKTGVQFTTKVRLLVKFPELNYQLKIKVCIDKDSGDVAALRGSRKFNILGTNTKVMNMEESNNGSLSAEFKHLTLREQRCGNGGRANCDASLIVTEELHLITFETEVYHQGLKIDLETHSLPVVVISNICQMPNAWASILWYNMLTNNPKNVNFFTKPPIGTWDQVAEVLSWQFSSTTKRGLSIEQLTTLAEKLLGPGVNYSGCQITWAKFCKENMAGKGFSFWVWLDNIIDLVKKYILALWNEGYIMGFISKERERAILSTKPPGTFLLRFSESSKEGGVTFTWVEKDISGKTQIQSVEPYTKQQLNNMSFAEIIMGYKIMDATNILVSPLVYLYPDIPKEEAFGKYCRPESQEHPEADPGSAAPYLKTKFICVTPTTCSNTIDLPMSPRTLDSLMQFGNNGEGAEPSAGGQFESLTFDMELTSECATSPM

As for `O=C(O)C(F)(F)C(F)(F)OC(F)(F)F`, the outcome in [1], in assay [2], in [3], in assay [4], in assay [5] and in assay [6] was inactive. In addition, the molecule was classed as inactive in assay [7], in assay [8], in assay [9], in assay [10], in assay [11] and in assay [12]. The outcome in assay [13] and in assay [14] was inactive.

As to `OCC(F)(F)C(F)(F)C(F)(F)F`, the outcome in assay [1], in [2], in assay [3], in assay [4], in assay [7] and in assay [8] was inactive. Further, the molecule was called inactive in assay [9], in [10], in [11], in assay [15], in [12] and in [16]. In addition, the outcome in assay [13] and in assay [14] was inactive.

With `C=C(C)C(=O)OCCC(F)(F)C(F)(F)C(F)(F)C(F)(F)C(F)(C(F)(F)F)C(F)(F)F`, the outcome in [1], in assay [2], in assay [3], in assay [4], in assay [17] and in assay [6] was inactive. Moreover, the outcome in [7], in assay [8], in [9], in assay [10], in [11] and in assay [18] was inactive. Besides, the molecule was classed as inactive in [15], in assay [12], in assay [16], in assay [13] and in assay [14].

Usually AC50 stands for the midpoint of the concentration-response curve, whichever way the signal moves. As for `Oc1ccc(Nc2ccccc2)cc1`, the result in [1], in assay [2], in assay [3], in assay [4], in assay [5] and in assay [8] was inactive. Besides, the outcome in [9], in assay [11], in [12] and in assay [13] was inactive. In addition, the AC50 in [7] is 61.1 µM (active); in assay [10] it was 21.9 µM (active); in assay [18], 74.6 µM (active); in [14] it was 58.1 µM (active).

As for `Cc1cc(C)cc(O)c1`, the molecule was called inactive in assay [1], in assay [19], in [3], in [4], in assay [17] and in assay [6]. The outcome in [7], in assay [8], in [9], in [10], in [11] and in assay [12] was inactive. Moreover, the call in [16], in assay [13] and in assay [14] was inactive. The AC50 in assay [10] was 64.5 µM (active).
